About 840 (25%) of roughly 3,400 compounds were called active. Another 11% or so got no clear call; they are omitted. Not all results are given here. Entries with a potency or affinity are not part of this list. Unmarked numbers belong to inactive results.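 Rule for the calls: active = fitted half-maximal concentration of signal decrease at or below twice the sample's top tested concentration; inconclusive = flat curve between -70 and -30 percent, or poor fit; inactive = flat within 30 percent, signal rise, or potency above limit.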

This assay can be described thus: T. gondii growth inhibition with IFN-gamma, dose response, cell-based, ME49Luc, HeLa, luciferase, 72 h (AID 1259418). Particulars: T. gondii ME49Luc in IFN-y HeLa, hits give low values, -100% = high-dose IFN-γ control wells; at 19.5 µM unless noted.
Regarding `CCOc1ccc(-c2nc(Cn3c(=O)c4c(C)cc(C)nc4n(-c4ccccc4)c3=O)c(C)o2)cc1`, the max activity is 8.31% [at 0.16 µM].

For `O=C(Nc1ccccc1F)N1CCCCN2[C@H](C1)[C@H](c1ccc(/C=C/c3ccccc3)cc1)[C@@H]2CO`, the max activity is 35.7% [at 10 µM].

For `COc1ccc(NC(=O)N2CCCCN3[C@@H](CO)[C@H](c4ccc(-c5ccccc5F)cc4)[C@@H]3C2)cc1`, the max activity was 20.7% [at 5 µM].

As for `CCc1ccc(-n2nnc(C(=O)N3CCC(N4CCCCC4)CC3)c2-c2ccncc2)cc1`, the max activity was 6.73% [at 5 µM].

Consider `Cc1[nH]c2ccccc2c1C(=O)C(=O)NC1CC(=O)N(c2ccc3c(c2)OCCO3)C1` (stereo not given), for which the max activity is 7.24%.

For the compound `Cc1ccc(-c2coc(-c3ccc(NC(=O)COc4ccccc4C)cc3)n2)c(C)c1`, the max activity was -20.2% [at 1.35 µM].

In the case of `COc1ccc(-c2nc(N(C)C3CCCCC3)c3ccccc3n2)cc1`, the max activity was 11.7%.

As for `COc1ccccc1Nc1nc(-c2ccc(Cl)cc2)nc2ccccc12`, the max activity was -18.5% [at 0.68 µM].

Regarding `Cc1ccsc1C(=O)Nc1ccc(-c2nc(-c3ccccc3)co2)cc1`, the max activity is 30.4% [at 0.68 µM].

`COc1cccc(N(Cc2nc(-c3ccccc3)oc2C)S(=O)(=O)c2ccc(C)cc2)c1`: the max activity is -7.21% [at 1.35 µM].

Regarding `O=C(Cn1c(=O)c(S(=O)(=O)c2ccccc2)cc2ccccc21)NC1CCCC1`, the max activity is 9.84% [at 0.35 µM].

As to `CCOc1ccccc1-c1nc(CN2CCc3c(sc4c3CCCC4)C2c2ccccc2)c(C)o1` (stereo not given), the max activity is 19.5%.

As for `CC1=CCC=CC1C(=O)Nc1ccc2c(c1)CCC(=O)N2C` (stereo not given), the max activity is 56.7%.

On to `Cc1ccc(-c2coc(-c3ccc(NC(=O)Nc4ccccc4)cc3)n2)cc1`, for which the max activity is -15.8%.

In the case of `Cc1ccc(-c2coc(-c3ccc(NC(=O)COc4ccc(F)cc4)cc3)n2)c(C)c1`, the max activity was 10.4% [at 0.35 µM].

For `COCCCNC1=NCCNC12CCN(S(=O)(=O)c1cc(C)cc(C)c1)CC2`, the max activity is 11.6% [at 10 µM].

Consider `Cc1cc(C)cc(S(=O)(=O)N2CCC3(CC2)NCCN=C3NCc2cccc(F)c2)c1`, for which the max activity was -38.9%.

Regarding `Cc1nc(-c2ccc(F)cc2)sc1-c1ccc(SCc2ccc(Cl)c(Cl)c2)nn1`, the max activity is 7.38% [at 2.6 µM].

Take `COc1cc(NC(=O)CN2CCC3(CC2)N=C(c2ccc(F)cc2)C(=O)N3)cc(OC)c1`: the max activity was 16.7% [at 10 µM].

As for `O=C(COc1ccc(Br)cc1)Nc1cncc(-c2nc3ccccc3o2)c1`, the max activity was 8.52% [at 0.16 µM].

In the case of `COc1cccc(S(=O)(=O)N2CCCCN3[C@H](C2)[C@@H](c2ccc(C#CCC(C)C)cc2)[C@@H]3CO)c1`, the max activity was 100% [at 0.08 µM].

With `COc1cccc(S(=O)(=O)N2CCCCN3[C@H](CO)[C@@H](c4ccc(C#CCC(C)C)cc4)[C@@H]3C2)c1`, the max activity was 106%.

Turning to `O=S(=O)(c1ccccc1)N1CCCCN2[C@H](C1)[C@H](c1ccc(C#CC3CCCC3)cc1)[C@@H]2CO`, the max activity is 27.4% [at 5 µM].

Regarding `COc1cc(C(=O)N2CCC3(CC2)Nc2cc(F)ccc2-n2cccc23)cc(OC)c1OC`, the max activity is 5.03% [at 0.68 µM].

`COc1cccc(NC(=O)Nc2ccc(-c3nc(-c4ccc(C)cc4)co3)cc2)c1`: the max activity was 21.2% [at 0.16 µM].

For the compound `Cc1cccc(NC(=O)N2CCN(Cc3nc(-c4cccc(Cl)c4)oc3C)CC2)c1C`, the max activity was 13.9% [at 5 µM].

For the compound `CCc1ccc(NC(=O)N2CCN(Cc3nc(-c4cccc(Cl)c4)oc3C)CC2)cc1`, the max activity was -13.8%.

As to `COc1ccc(NC(=O)N2CCN(Cc3nc(-c4cccc(Cl)c4)oc3C)CC2)cc1OC`, the max activity was -22.8%.

For the compound `Cc1oc(-c2cccc(Cl)c2)nc1CN1CCN(C(=O)Nc2ccccc2C(F)(F)F)CC1`, the max activity is -9.46% [at 2.6 µM].

For `Cc1oc(-c2cccc(Cl)c2)nc1CN1CCN(C(=O)Nc2ccccc2)CC1`, the max activity is -19.4%.

As for `Cc1cc(C)cc(NC(=O)N2CCN(Cc3nc(-c4cccc(Cl)c4)oc3C)CC2)c1`, the max activity was 11% [at 1.35 µM].

As to `COc1ccc(-c2nc(Cn3c(=O)c4c(C)cc(C)nc4n(-c4ccccc4)c3=O)c(C)o2)c(OC)c1`, the max activity is 5.72% [at 2.6 µM].

`CCc1ccccc1Nc1ncnc2c1cnn2-c1ccccc1`: the max activity is 13.8% [at 10 µM].

As to `COc1ccc(Cl)cc1S(=O)(=O)Nc1ccc(-c2nc(-c3ccc(C)c(C)c3)co2)cc1`, the max activity was 41.1% [at 10 µM].

Regarding `COc1ccc(C#Cc2ccc3c(c2)[C@H]2[C@H](CCN2S(=O)(=O)c2ccccc2C)[C@H](CO)N3C)cc1`, the max activity was 22.1% [at 10 µM].

As to `CN1c2ccc(Br)cc2[C@H]2[C@H](CCN2S(=O)(=O)c2ccccc2F)[C@H]1CO`, the max activity is 25% [at 9 µM].

As for `CN1c2ccc(-c3ccc(C#N)cc3)cc2[C@H]2[C@H](CCN2S(=O)(=O)c2ccc(F)cc2)[C@H]1CO`, the max activity was 42.2% [at 10 µM].

Take `COc1ccc2c(c1)NC1(CCN(C(=O)c3ccccc3C)CC1)c1cccn1-2`: the max activity was 9.16% [at 0.68 µM].

As to `CCc1cccc(NC(=O)COc2nc(C)nc3ccccc23)c1`, the max activity is 15.1% [at 0.16 µM].

Consider `CCc1ccc(S(=O)(=O)N2CCC3(CCC(C(=O)N4CCCC4)O3)CC2)cc1` (stereo not given), for which the max activity was 19.6%.

For the compound `CCOc1ccc(-c2nc3c(s2)CN(S(=O)(=O)c2ccc(CC)cc2)CC3)cc1`, the max activity is 33%.

For the compound `Cc1ccc(-c2coc(-c3ccc(NC(=O)c4ccc(Br)o4)cc3)n2)c(C)c1`, the max activity is 29% [at 0.68 µM].

Take `COc1ccc(CCC(=O)N2CCC(C(=O)NCCc3csc(-c4ccccc4)n3)CC2)cc1`: the max activity is 22% [at 10 µM].

Consider `COc1ccc(-c2cnc3n2CCNC32CCN(C(=O)N3CCOCC3)CC2)cc1`, for which the max activity is 31.8%.

With `Cc1oc(-c2cccc(Cl)c2)nc1Cn1nnc(-c2nc(-c3ccccc3)no2)c1C`, the max activity was 25.3%.

Source of the values: PubChem BioAssay AID1259418 (Broad Institute, 2018).
